Only some compounds are listed: those with a hit (about 2.9% of all), similar ones and a draw of the others.
Vif imaging = HIV Vif inhibition. hit rate 0.35% among 340,000. AID 602346. inhibition, % at 7.49 µM. HEK293T cells, Vif self-association by quenched fluorescence, imaging, 24 h; in the data active = inhibition above about 50%, passing the limit was not always enough; inconclusive = no clear call, values can overlap the other calls; inactive = below about 31%
Wnt bcat act = Wnt/beta-catenin pathway activation. Wnt/beta-catenin reporter cell assay, activator, plate reader. activation, % at 9.35 µM. hit rate 1.2% among 300,000; in the data active = activation above about 30%, passing the limit was not always enough; inconclusive = no clear call, values can overlap the other calls;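 note: 0% = neutral control wells and 100% = positive control wells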
PvdQ acylase = blocks Pseudomonas aeruginosa PvdQ acylase activity | hit rate 0.063% among 340,000 | inhibition, % at 10 µM | purified PvdQ acylase, fluorescence plate reader; in the data active = inhibition above about 30%, passing the limit was not always enough; inconclusive = no clear call, values can overlap the other calls;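 note: 0% = vehicle neutral wells and 100% = reference inhibitor wells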
esBAF inh = SWI/SNF esBAF complex inhibition | hit rate 2% among 350,000 | mouse ES cells, Bmi1-luciferase knock-in reporter, 24 h; 100% = twice the neutral-well signal | reporter increase, % at 12.5 µM; in the data active = activation above about 40%; inconclusive = no clear call, values can overlap the other calls;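 note: 0% = median of the plate's neutral control wells and 100% = double that signal; a rise in the Bmi1 reporter signal indicates esBAF inhibition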
Glyco luc inh = N-linked glycosylation inhibition | D54 ERlucT glycosylation luciferase reporter, 24 h; percent of 100 nM tunicamycin response | reporter increase, % at 12.5 µM | hit rate 0.23% among 360,000 | AID 588692;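 active = mean luciferase reporter signal, scaled so untreated is 0 and the glycosylation-blocking control 100, at or above a set limit in every replicate; inconclusive = mean reaches the limit but not every replicate does; inactive = mean below the limit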;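 note: luciferase carries N-glycosylation sites so blocking glycosylation raises the light; 0% = median of neutral control wells and 100% = median of 100 nM tunicamycin wells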
MITF act = activators of MITF-driven TRPM1 promoter activity in SK-MEL-5 cells; SK-MEL-5 TRPM1-promoter luciferase, 24 h; % of positive control, neutral wells = 0; activation, % at 12.5 µM; hit rate 0.75% among 300,000;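 active = mean activation of at least 80% with every replicate also reaching 80%; inconclusive = mean reaches 80% but some replicate falls short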;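 note: 0% = neutral control wells and 100% = parthenolide positive control wells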
An asterisk follows results filed as active; ? = inconclusive; · = no result given.

SMILES | Vif imaging | Wnt bcat act | PvdQ acylase | esBAF inh | Glyco luc inh | MITF act
COc1ccc(C(=O)Nc2cc(OC)ccc2OC)cc1 | 0 | · | -1 | 10 | -2 | -10
CC(C)CC(=O)Nc1ccc(-c2cn3ccsc3n2)cc1 | · | · | -5 | 36 | -10 | 74
COc1ccc(C2CC(c3ccccc3)=NN2C(=S)Nc2ccccc2)cc1 (stereo unspecified) | -1 | 3 | 11 | 3 | -3 | 4
CC(C)C(=O)Nc1ccc(-c2nc3ncccc3o2)cc1 | -4 | 37* | -6 | -18 | -15 | ·
COc1nc(C)ccc1-c1noc(-c2ccncc2)n1 | · | 0 | -4 | 20 | -2 | 97*
CN(C)CCCNc1cc(-c2ccccc2)nc2cc(-c3cccc(F)c3)nn12 | 19 | -4 | -9 | -22 | 19 | ·
CCCc1cc(C(=O)Nc2ccc(F)cc2F)no1 | -7 | 18 | -8 | 68* | -1 | ·
CCOC(=O)c1c(C)[nH]c(C(=O)COC(=O)COc2ccc(OC)cc2)c1C | 28 | -5 | -18 | · | 0 | -13
C[C@H](CO)N1C[C@H](C)[C@H](CN(C)S(=O)(=O)c2cccs2)Oc2ccc(NC(=O)C3CC3)cc2CC1=O | · | · | · | 1 | · | ·
Cc1cc(C)c(C)c(S(=O)(=O)N2CCCCC2C(=O)O)c1C (stereo unspecified) | 55* | -2 | -18 | 5 | 1 | 1
CCOC(=O)c1ccc(NC(=O)C2C3CCCCC32)cc1 (stereo unspecified) | -9 | 3 | -1 | ? | 1 | 82*
O=S(=O)(c1ccc(F)cc1)N1CCCCN2[C@H](CO)[C@H](c3ccc(C#CC4CC4)cc3)[C@H]2C1 | · | · | · | 1 | · | ·
Cc1ccc(S(=O)c2ccc(C)cc2)cc1 | 1 | 27 | 79* | 1 | 1 | 12
O=C(Cc1ccc(-c2ccccc2)cc1)NCc1ccccc1 | 54* | -28 | -5 | · | ? | -18
C[C@H]1CN([C@@H](C)CO)C(=O)Cc2cc(NS(=O)(=O)c3cn(C)cn3)ccc2O[C@@H]1CN(C)C(=O)Nc1ccccc1 | · | · | · | 3 | · | ·
COCCNc1nc2cc(-c3ccccc3OC)sc2c(=O)n1C | 1 | · | · | 1 | 6 | ·
CC(C)C(=O)N1CCC1(C)C(=O)NCc1cc(Cl)ccc1F (stereo unspecified) | 16 | -1 | · | -2 | 2 | ·
C[C@@H]1CN([C@H](C)CO)C(=O)c2c(c3ccccc3n2C)-c2ccccc2CO[C@@H]1CN(C)C(=O)Nc1ccccc1C(F)(F)F | 53* | -1 | · | -6 | 1 | ·
Cc1cc(-c2cccc([N+](=O)[O-])c2)nc2ccccc12 | 0 | 4 | -11 | · | 2 | -14
O=c1cc(N=Nc2ccc(Cl)cc2)[nH]c(=O)[nH]1 | -1 | -7 | -5 | 6 | 70* | 0
C[C@@H]1CCCCO[C@@H](CN(C)C(=O)c2ccccc2)[C@@H](C)CN([C@@H](C)CO)C(=O)c2cc(NS(C)(=O)=O)ccc2O1 | · | · | · | -4 | · | ·
Oc1ccccc1/C=N/Nc1nc2ccccc2o1 | 0 | ? | -23 | -47 | -14 | -9
Cc1c(N2C(=O)/C(=C\C3CC=CCC3)SC2=S)c(=O)n(-c2ccccc2)n1C (stereo unspecified) | -2 | -2 | -4 | 44* | 1 | 8
Cc1cc(C)n(CC(C)NC(=O)c2cc(COc3ccc(F)c(F)c3)on2)n1 (stereo unspecified) | -2 | 12 | -6 | 62* | -1 | 67
O=C(NCCCCCCNC(=O)c1cccs1)c1cccs1 | -1 | 26 | -3 | · | -1 | 7
SMILES | Vif imaging | Wnt bcat act | PvdQ acylase | esBAF inh | Glyco luc inh | MITF act
CC(=O)Nc1ccc(C=NNc2ccc([N+](=O)[O-])cn2)cc1 | -6 | 14 | -16 | 89* | 1 | 46
COCC(=O)Nc1nc2ccc(C)cc2s1 | -5 | 40* | 19 | · | -8 | 49
O=C(Nc1cccc(Cl)c1)c1csc([C@H]2C[C@H](O)[C@@H](CO)O2)n1 | 5 | ? | · | 65* | 2 | ·
O=C(c1cccc(-c2nnc(-c3ccccc3)o2)c1)N1CCCCC1 | -4 | · | -11 | 72* | -4 | 51
C[C@H]1CN([C@@H](C)CO)C(=O)c2cc(C3=CCCCC3)cnc2O[C@@H]1CN(C)C(=O)NC1CCCC1 | · | · | · | 0 | · | ·
Cn1c(SCc2ccccc2Cl)nc2ccccc21 | -2 | · | -7 | · | -5 | 131*
COc1cccc(NC(=O)CN(C)CC(=O)Nc2ccc3c(c2)OCO3)c1 | 2 | -4 | -7 | 5 | 3 | -5
Cc1cccc(N=[N+]([O-])c2cccc(C)n2)n1 | 10 | 13 | -16 | 57* | 3 | 70
CCN1C(=O)/C(=C2/C=Cc3ccccc3N2C)OC1=S | 21 | · | -5 | 27 | 1 | 101*
Oc1ccc(/C=N/N=C/c2ccc(O)c(O)c2)cc1O | 72* | 3 | -13 | -2 | -8 | ·
S=C(Nc1ccc(Cl)cc1)NC1CC2CCCC(C1)N2C1CCCC1 (stereo unspecified) | -8 | · | 8 | 1 | -5 | 7
C/C=C/c1ccc2c(c1)O[C@@H](CN(C)C(=O)CN(C)C)[C@@H](C)CN([C@@H](C)CO)S2(=O)=O | · | · | · | 0 | · | ·
C[C@H](CO)N1C[C@H](C)[C@@H](CN(C)Cc2ccncc2)OCc2ccccc2-c2ccccc2C1=O | · | · | · | -1 | · | ·
Cc1cc(C)cc(N2Cc3ccccc3C2)c1 | 1 | -2 | 0 | 0 | 2 | 6
Cc1nc([N+](=O)[O-])c(Sc2nc3ccccc3[nH]2)n1Cc1ccccc1 | 8 | · | -16 | · | 19 | -46
Cc1ccc(NC(=O)Cn2c(O)c(N=NC(N)=S)c3ccccc32)cc1 | 66* | -2 | -3 | -4 | 10 | -41
FC(F)Sc1ccc(Nc2ncnc3nc[nH]c23)cc1 | -9 | · | -6 | -3 | -6 | 95*
CCOc1ccc(N/C=C/C(=O)c2ccc(OC)cc2)c([N+](=O)[O-])c1 | -4 | 6 | 0 | 73* | -1 | 98*
Cn1c(CN2CCCCC2)nc2cc(NC(=O)c3ccc(Cl)cc3)ccc21 | -3 | · | -10 | ? | -5 | -3
CN(C)c1ccc(CNc2nc3ccccc3n2C)cc1 | 10 | 3 | · | 48* | -4 | ·
COc1cc(C#Cc2c(-c3cncn3C)n(C)c3ccc(-c4cnc(N5CCOCC5)nc4)cc23)cc(OC)c1 | 2 | 22 | 5 | 29 | -9 | 89*
CC(C)S(=O)(=O)N1CCCC(c2cc(C(=O)Nc3ccc(F)c(Cl)c3)no2)C1 (stereo unspecified) | -27 | 32* | · | 48* | -3 | ·
Cc1ccc(CCNC(=O)c2nnn(-c3cc(C)cc(C)c3)c2N)cc1 | -2 | · | 6 | -3 | -1 | ·
CCCOc1ccc(F)cc1-c1cc(C(=O)Nc2ccc(C(C)C)cc2)[nH]n1 | -5 | -4 | · | 4 | 55* | ·
